# Screening data from PubChem.
# Hits are enriched below; roughly 9% of the tested compounds scored in any of these assays.
# ALDH1A1 block: blocks purified human ALDH1A1 activity; P00352; Purified ALDH1A1, NADH fluorescence, propionaldehyde substrate; Potency, µM (top dose mostly 75.3 µM), for the others: at the top dose activity, negative = inhibition, hits mostly inhibitors; 7.3% of 220,000 active; active means well fitted inhibition curve with a large enough effect, not every such curve was filed as active; inconclusive means small, poorly fitted or top-dose-only effect, or another doubt; inactive means no such curve, though single readings can be large or run the other way;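 further: plate controls were no enzyme wells and a reference inhibitor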
# HPGD block: blocks human HPGD enzyme activity; P15428; purified HPGD, NADH fluorescence kinetic, PGE2 substrate; Potency, µM, for inactives: at the top dose activity change, negative = inhibition, actives largely listed as inhibitors; 4.3% of 150,000 active; AID 894; active means well fitted inhibition curve with a large enough effect, not every such curve was filed as active; inconclusive means small, poorly fitted or top-dose-only effect, or another doubt; inactive means no such curve, though single readings can be large or run the other way; further: on the % scale 0 is the no-effect control and ±100 the full control effect
# Target sequence (P15428 whole entry, looked up): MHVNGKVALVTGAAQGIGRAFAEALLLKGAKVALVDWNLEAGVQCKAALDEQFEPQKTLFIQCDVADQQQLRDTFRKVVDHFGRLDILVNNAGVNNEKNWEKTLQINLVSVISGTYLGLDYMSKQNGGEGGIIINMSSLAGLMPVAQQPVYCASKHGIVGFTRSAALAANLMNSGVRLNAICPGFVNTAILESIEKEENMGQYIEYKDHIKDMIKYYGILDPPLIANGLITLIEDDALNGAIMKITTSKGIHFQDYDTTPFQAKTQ
#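 NADH formation kinetics: reaction with 30 uM PGE2 and 1 mM NAD+ (final), 20 nM enzyme, Tris-HCl pH 8 with Tween 20, after 15 min compound preincubation at room temperature. Fluorescence change, last versus first of five reads.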
# HTT cytoprotect: Huntington cell model cytoprotection by ATP luminescence. PC12 HTT-Q103 induced, cytoprotection, ATP luminescence, 40 h. 0.14% of 230,000 active. AID 1471. Potency, µM (top dose mostly 56.4 µM), inactives show cytoprotection (ATP increase), actives largely listed as activators; further: % of control where 0% means no effect; nearly all actives have a fitted effect of over 45% in size
#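 Quantitative HTS on tebufenozide-induced (100 nM) PC12 cells expressing HTTQ103 exon 1–GFP; compounds tested as a concentration series; survival measured via cellular ATP.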
# HTT aggregate: reduces HttQ103-GFP aggregates in PC12 cells. PC12 HttQ103-GFP aggregates, Acumen cytometry, 40 h. Potency, µM (doses to about 46.1 µM), without a hit: at the top dose activity change, negative = inhibition, hits mostly inhibitors. AID 1688. 1.1% of 220,000 active; further: on the % scale 0 is the no-effect control and ±100 the full control effect; nearly all actives have a fitted effect of over 60% in size
#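 PC12/HTTQ103-GFP, ecdysone-inducible; teb 100 nM; cpd qHTS titration; GFP aggregates read on laser cytometer, Ex 488/Em 500-530 nm.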
# Lamin A splicing: changes lamin A minigene splicing in HeLa cells. Potency, µM (highest dose often 46.1 µM), without a hit: top-dose ratio change, negative = inhibition, actives largely listed as inhibitors. HeLa LMNA splicing GFP/RFP minigene ratio, 48 h. 0.01% of 200,000 active; active means well fitted inhibition curve with a large enough effect in the signal ratio, with a control signal flat, not every such curve was filed as active; inconclusive means small, poorly fitted or top-dose-only effect, or effect the other way, or a change in a side signal; the % refers to the signal ratio; further: on the % scale 0 is the no-effect control and ±100 the full control effect
#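 S3 HeLa stable clones carrying a lamin A-EGFP splicing minigene plus DsRed2 were seeded at 600 cells/well in Opti-MEM with 2% FBS, pin-dosed and incubated 48 h at 37°C. Acumen cytometry (488 nm) gave the GFP/RFP total-intensity ratio.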
# Luc counter: counter-screen: inhibitors of Kinase-Glo firefly luciferase; Q27757; Kinase-Glo luciferase, ATP luminescence, 8 min; Potency, µM (doses to about 38.3 µM), without a hit: at the highest dose activity change, negative = inhibition, most hits filed as inhibitors; 0.28% of 200,000 active; AID 1379; further: on the % scale 0 is the no-effect control and ±100 the full control effect; nearly all actives have a fitted effect of over 60% in size
#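 Inhibition of Kinase-Glo luciferase light generation was assessed at 10 uM ATP in pH 7.2 imidazole buffer, with luminescence measured after eight minutes at ambient temperature.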
# * = called active by the depositor; u = inconclusive; x = not tested or not shown; [ ] = another dose, or the depositor's remark. Unless noted, the call rests on the fitted dose curve; in most records, active means well fitted curve in the direction sought with a large enough effect; inconclusive means small, poorly fitted or top-dose-only effect, or another doubt; inactive means no such curve, though single readings can be large; an effect the other way counts as inactive or inconclusive. Potency means the concentration at half of the fitted maximal effect.
SMILES,ALDH1A1 block,HPGD block,HTT cytoprotect,HTT aggregate,Lamin A splicing,Luc counter
O=C1CCCc2c1cc(C(=O)Nc1ccc(Br)cn1)c(=O)n2-c1ccccc1,u,35.5µM*,-59.1%,-7.7%,4.9%,2.1%
CCc1nc(NCCCN2CCOCC2)c2oc3ccccc3c2n1,3.6%,-7.8%,-14.5%[0.074 µM],-0.8%,-11.6%,-0.5%
CCc1ccc(NC(=O)N(CCN2CCOCC2)C2CCN(C(C)=O)CC2)cc1,2.3%,-3.4%,-36.5%,17.5%,1.8%,-4.3%
CCc1cccc2c(C(=O)COC(=O)c3ccc([N+](=O)[O-])s3)c[nH]c12,12.6µM*,-12.3%,42.8%[10 µM],-25.5%,-6.4%,1.2%
O=C(Cn1cncn1)N/N=C/c1ccc(Cl)cc1,2.2%,-5.7%,x,10.3%,-15.1%,2.0%
O=C(c1csc2ccccc12)n1cccn1,11.2µM*,-10.3%,-12.8%[0.074 µM],-0.5%,-12.9%,7.4%
CC1=CC2=NC(=O)/C(=C\c3ccc(OC(=O)c4ccco4)cc3)C(=N)N2O1,u,x,-16.7%,-2.4%,x,x
COC(=O)N/N=C/c1ccc(OC(=O)c2ccco2)c(OC)c1,3.7%,x,29.8%[10 µM],6.9%[9.22 µM],x,x
CCCCCNC(=O)c1cc(S(=O)(=O)N2CCCC2)ccc1F,-14.4%,-0.6%,x,17.3%,-3.2%,2.3%
CC(=O)N1[C@H](Cc2ccccc2)C=C[C@]1(C)C(=O)O,28.2µM*,-13.2%,9.2%,x,x,-0.3%
CCOC(=O)c1ccc(CN(Cc2ccc(Cl)cc2Cl)S(=O)(=O)c2cccc(Cl)c2)cc1,x,x,x,x,5.8%[46 µM],x
CSc1ccc(Cl)c(C(=O)NCc2ccco2)c1,u,15.8µM*,1.8%,-5.3%,9.2%,-6.3%
c1ccc(-c2nnc3n2CCCC3)cc1,1.7%,14.1µM*,13.3%,2.8%,3.0%,-4.9%
O=C(O)c1cc(N/N=C/c2ccc3c(c2)OCO3)ccc1Cl,u,x,-60.6%,25.2%,x,-2.0%
CCOC(=O)c1sc(NC(=O)CCCCl)nc1C,u,-17.1%,32.9%[10 µM],3.7%,19.8%,1.1%
O=C(CCOc1ccccc1)Nc1ccc(S(=O)(=O)N2CCCC2)cc1,22.4µM*,-9.1%,-12.3%,-0.3%,-1.6%,-1.6%
Cc1ccc(C(=O)Nc2ccccc2C(=O)O)cc1NC(=O)COc1c(C)cccc1C,8.91µM*,x,-15.5%[10 µM],9.9%,9.9%[46 µM],0.1%
O=C(CSc1nnc(CNC(=O)c2cccs2)o1)Nc1ccc2c(c1)OCO2,u,-3.5%,7.3%,19.4%,1.7%,-4.7%
C=CCN1C(=O)/C(=C\c2ccc(OC(=O)c3ccco3)c(OC)c2)SC1=S,0.224µM*,x,-33.2%,6.7%,x,0.3%
CSCCC(NC(=O)c1ccc(C)o1)C(=O)O (configuration not stated),15.8µM*,-11.2%,-13.6%[10 µM],-2.2%,10.6%,-2.0%
Cc1cccc(N2CC(O)=C(c3nc4ccccc4n3C)C2=N)c1,5.9%,11.2µM*,-22.0%,14.4%,-5.3%,-4.1%
COC(=O)c1c(C)oc2cc(Br)c(OCC(=O)C(C)(C)C)cc12,-3.7%,-5.3%,-1.9%,7.6%,4.8%,0.9%
CCCNS(=O)(=O)c1ccc(CCC(=O)Nc2ccc3c(c2)OCO3)cc1,u,2.1%,-6.7%[10 µM],-11.6%,u,-5.4%
COC(=O)/C=C1\S/C(=N/N=C/c2ccccc2)NC1=O,1.1%,25.1µM*,0.4%[10 µM],-9.5%,-12.3%,1.9%
Cc1ccc(S(=O)(=O)N2CCN(C(=O)c3cc(=O)[nH]c4ccccc34)CC2)c(C)c1,u,-26.8%,-49.1%,-12.3%,-13.4%,-0.2%
CCC(=O)Nc1nc(C)c(C(=O)N2CCCCC2)s1,u,8.91µM*,6.1%,-8.5%,-2.3%,-1.2%
O=C(N/N=C\c1ccccn1)C1COc2cc3ccccc3cc2O1 (configuration not stated),u,14.1µM*,-21.8%,5.5%,1.4%[0.0737 µM],3.7%
Oc1cccc(C(=S)N2CCN(Cc3ccccc3)CC2)c1,11.2µM*,14.1µM*,8.9%[0.074 µM],-5.5%,-2.8%,4.1%
